# Measured values from PubChem BioAssay (NCI).
# This is part of a sample that, as a whole, favours compounds with a hit. Of some 83,000 tested, about 20% had one in any assay.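 Values shown are percent growth following 48 h exposure of cells in 96-well plates to a single concentration of compound; below 10 was considered active.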 Unmarked numbers belong to inactive results. Activity calls are given as the source filed them.
# System: UACC-62 melanoma
# Assay: NCI-60 one-dose screen, 48 h (100 = growth as untreated, 0 = no growth, -100 = all killed)
# Details: 10 µM unless noted
row,SMILES,growth
1,CSc1nnc(-c2cc3c([nH]c4ccccc43)c(-c3cccc(O)c3)n2)n1-c1ccccc1,42.3%
2,Nc1cc(C(=O)NC[C@H]2CN(c3ccc(N4CCC(C(=O)O)CC4)cc3)C(=O)O2)ccc1Cl,95.8%
3,CC(C)(Sc1cc(C(C)(C)C)c(OC(=O)CCCC(=O)O)c(C(C)(C)C)c1)Sc1cc(C(C)(C)C)c(OC(=O)CCCC(=O)O)c(C(C)(C)C)c1,-19.7% (active)
4,C=CCn1c(SCC(=O)Nc2ccc(C(=O)/C=C/c3ccc(Cl)cc3)cc2)nnc1-c1ccc(Br)cc1,71%
5,CCOC(=O)c1nn(-c2ccc(S(N)(=O)=O)cc2)c2nc(C)cc(=O)n12,99.6%
6,CN(C)CCNC(=O)c1cc2c3cc(Cl)ccc3[nH]c2c2ncccc12,-86.5% (active)
7,COc1ccccc1NC(=O)N=Nc1c(O)[nH]c2ccccc12,79.2%
8,CC(=O)N1N=C(c2ccc(C(F)(F)F)c(F)c2)CC1c1[nH]c(C)c(C(=O)NCC(F)(F)F)c1C (stereo not given),87.7%
9,O=C(/C=C(/C=C/c1ccc2[nH]ccc2c1)OB(F)F)/C=C/c1ccc2[nH]ccc2c1,-21.5% (active)
10,CCOC(=O)c1cc2c(n1Cc1cc(OC)c(OC)c(OC)c1)-c1nc(N)sc1CCC2,35.5%
11,N#Cc1ccc(O)c(C2=NCC(c3ccccc3)O2)c1 (stereo not given),37.8%
12,CC(=O)c1c(C)nc(SCC(=O)Nc2cccc(O)c2)n1-c1ccc(Cl)cc1,75.3%
13,O=C(Nc1cccc2ccccc12)NC1CC1,99.8%
14,CCOC(=O)c1c2c(n3cccc(F)c13)C(=O)c1ncccc1C2=O,-33.4% (active)
15,O=c1c2ccccc2n2cnc3ccc(Cl)c1c32,64.6%
16,CC(C)c1ccc(-n2c(=S)[nH]c3sc4cc(O)ccc4c3c2=O)cc1,93.6%
17,N#Cc1c(-c2ccccc2)cc(-c2ccccc2)n(CCCC(=O)Nc2ccccc2N)c1=O,34.2%
18,COc1cc2c(cc1OCCCN1CCN(CCCOc3cc4c(cc3OC)C(=O)N3CCC[C@H]3C=N4)CC1)C=CC(C)(C)O2,1.28% (active)
19,CCC(C(=O)[C@@H](C)[C@@H](O)[C@H](C)[C@@H]1O[C@@H]([C@@H](CC)C(=O)ONC(=O)c2ccccc2)CC[C@@H]1C)[C@H]1O[C@]2(C=CC(=O)[C@]3(CC[C@@](C)([C@H]4CC[C@](O)(CC)[C@H](C)O4)O3)O2)[C@H](C)C[C@@H]1C (stereo not given in full),-24.5% (active)
20,CN1C(=O)/C(=C\c2nc([P+](c3ccccc3)(c3ccccc3)c3ccccc3)c(N3CCOCC3)o2)SC1=S,-3.31% (active)

row,SMILES,growth
1,COc1ccc(/C=C/C(=O)c2cccc(OCCCCOc3cccc(C(=O)/C=C/c4ccc(OC)c(OC)c4)c3)c2)cc1OC,57.7%
2,O=S(=O)(Nc1cc(Cl)ccc1Cl)c1ccc(-c2cnc(C3CC3)o2)cc1,33.2%
3,C=C1C(=O)O[C@H]2[C@H]1CC/C(COC(=O)c1cc3ccccc3s1)=C\CC[C@@]1(C)O[C@@H]21,-61.1% (active)
4,N=C(N)c1ccc(-c2ccc(-c3ccccc3)o2)cc1,-70% (active)
5,c1cnc2c(-c3nc4ccc5[nH]ncc5c4c4c3CCCC4)c[nH]c2c1,45.8%
6,Cc1nc2sc(C(=O)Nc3cccc(Br)c3)c(N)c2cc1C(O)c1ccccc1 (stereo not given),26.2%
7,Cn1ccnc1C(=O)/C=C/c1ccc(CC(=O)Nc2cc(C(F)(F)F)cc(C(F)(F)F)c2)cc1,67.5%
8,C=C1C(=O)O[C@H]2[C@H]1CC/C(Cn1cc(-c3ccccc3)nn1)=C\CC[C@@]1(C)O[C@@H]21,-45.2% (active)
9,Oc1c(I)cc(I)cc1CNCc1ccccn1,19.6%
10,CCOC(=O)c1cc2c(n1C)-c1nc(NC(C)=O)sc1CCC2,69.5%
11,COc1c(C(=O)Nc2ccc(C)c(Br)c2)ccc2ccccc12,71.6%
12,O=C(Nc1ccc(Oc2cccc(F)c2)c(Cl)c1)c1cccnc1,31.2%
13,COC12C=C/C(=C(/C(=O)OCc3ccncn3)C(=O)CCCCCCCCC3(OC)C=C/C(=C(/C(=O)OCc4ccncn4)C(=O)CCCCCCCC1)O3)O2,-47.4% (active)
14,COC1=CC(c2ccc[nH]2)=N/C1=C\c1[nH]c(C)c(C(=O)OC(C)C)c1C,-62.9% (active)
15,O=C(Nc1cccc(Cl)c1)Nc1cccc(Cn2c(=O)[nH]c3ccc(Oc4ncccn4)cc3c2=O)c1,49.3%
16,Cc1ccc(C)n1-c1ccccc1-n1c(C)ccc1C,87.5%
17,COc1ccc(/C=C/C(=O)c2ccc(Nc3ccnc4cc(Cl)ccc34)cc2)cc1,92.3%
18,CCN(CC)c1ccc(\C=N/N=C(N)/C(N)=N\N=C/c2ccc(N(CC)CC)cc2)cc1,104%
19,O=[N+]([O-])c1cccc(-c2nc3cc4nc5ccccc5[nH]c4cc3n2)c1,97.5%
20,COc1ccc(/C=C(\C#N)n2nnc3cc(Cl)ccc32)cc1,9.49% (active)
